# Compound activity (PubChem)
# The list is not random: actives were taken first. Their share in the collection is about 17%.
# TDP1 block: inhibitors of human tyrosyl-DNA phosphodiesterase TDP1; 350,000 compounds, 0.28% hits; Q9NUW8; Potency, µM (top dose mostly 130 µM), without a hit: at the highest dose activity change, negative = inhibition, actives largely listed as inhibitors; recombinant TDP1, AlphaScreen DNA substrate cleavage; further: on the % scale 0 is the no-effect control and ±100 the full control effect; nearly all actives have a fitted effect of over 40% in size
#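 Recombinant human Tdp1 (E. coli-expressed, 1 nM final) preincubated with compounds 15 min at room temperature, then 5'-biotin/3'-phosphotyrosine-FITC DNA substrate (15 nM final) added for 5 min. AlphaScreen beads (10 ug/ml final) added 10 min; cleavage lowers signal.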
# DT40 TDP1 CPT: growth inhibition of DT40 Tdp1-/-;hTDP1 cells with camptothecin (screen for TDP1 inhibitors); AID 686979; chicken DT40 Tdp1-/-;hTDP1 cells + 20 nM CPT, ATP luminescence, 48 h; Potency, µM (top dose mostly 46.2 µM), for inactives: at the top dose activity change, negative = growth inhibition, most hits filed as inhibitors; 420,000 compounds, 12% hits; further: on the % scale 0 is the no-effect control and ±100 the full control effect; nearly all actives have a fitted effect of over 55% in size
#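 Chicken DT40 Tdp1-/- cells stably complemented with human TDP1 were seeded at 400 cells/well in medium containing 20 nM camptothecin, exposed to pin-transferred compounds, and grown at 37 °C for at least 48 hr. Viability was read as ATP luminescence.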
# ClpP mod: qHTS Assay for Activators of ClpP; ATP-dependent Clp protease proteolytic subunit (Bacillus subtilis (strain 168)), P80244; purified B. subtilis ClpP, FRET peptide cleavage, 20 min; Potency, µM (series often up to 57.5 µM), inactives show at the highest dose activity change, negative = active; 340,000 compounds, 1.9% hits; active means well fitted falling curve with a large enough effect; inconclusive means small, poorly fitted or top-dose-only effect; inactive means no such curve, though single readings can be large or run the other way; further: the source files actives as falling curves though it sought activators and does not explain the sign; nearly all actives have a fitted effect of over 65% in size
#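 ClpP 10 microg/mL final, pH 8 Tris/KCl buffer with BSA, glycerol, Tween-20; compound pinned in; FRET-FV substrate; RT 20 min; Ex320/Em430; ΔFRET vs ADEP 5.8 microM, DMSO, no enzyme.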
# DT40 TDP1 no CPT: qHTS for Inhibitors of human tyrosyl-DNA phosphodiesterase 1 (TDP1): qHTS in cells in absence of CPT. 420,000 compounds, 15% hits. Potency, µM (doses to about 46.2 µM), for the others: at the highest dose activity change, negative = growth inhibition, usual class: inhibitors. DT40 Tdp1-/- hTDP1 cells, no CPT, ATP luminescence, 48 h. AID 686978, 2013; further: on the % scale 0 is the no-effect control and ±100 the full control effect; nearly all actives have a fitted effect of over 55% in size
#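 Growth of hTDP1-complemented DT40 Tdp1-knockout cells is measured by ATP luminescence after at least 48 hr compound exposure at 37 °C, with DMSO substituting for the 20 nM CPT used in the parallel screen.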
# Numbers without * were called inactive; u = inconclusive; x = no result given. Unless noted, the call rests on the fitted dose curve; in most records, active means well fitted curve in the direction sought with a large enough effect; inconclusive means small, poorly fitted or top-dose-only effect, or another doubt; inactive means no such curve, though single readings can be large; an effect the other way counts as inactive or inconclusive. Potency means the concentration at half of the fitted maximal effect.
SMILES,TDP1 block,DT40 TDP1 CPT,ClpP mod,DT40 TDP1 no CPT
COc1ccc(Cn2c(SCC(=O)N3CCN(c4ccc(F)cc4)CC3)nc3ccccc32)cc1,2%,21µM*,-7%,21µM*
Cc1cc(C)cc(NS(=O)(=O)c2ccc(-n3cccn3)cc2)c1,3%,16µM*,-1%,u
Cc1cc(C)c(S(=O)(=O)Nc2ccc3c(c2)CCC3)c(C)c1,-3%,u,1%,18µM*
COc1cc(C2C3=C(COC3=O)OC(C)(C)Oc3cc4c(cc32)OCO4)cc(OC)c1OC (centres undefined),x,1µM*,0%,0.73µM*
CCOC(=O)[C@]12CCC=C1N(CCC1=CCCCC1)C(=O)[C@H](CC(=O)N1CCCCC1)C2,x,18µM*,0%,13µM*
C/C(=N\NC(=S)Nc1ccc(F)cc1)c1ccc2c(c1)OCCO2,9%,0.92µM*,-5%,0.92µM*
CCCC(=O)N(CCN1CCOCC1)c1nc2c(F)cc(F)cc2s1,3%,-14%,-3%,-9%
CCCCC(C(=O)OCC)C(N)Cc1ccc(F)cc1 (centres undefined),7%,u,-1%,u
CC(C)Cc1ccc(CN2CCCC(NC(=O)CCN3CCOCC3)C2)cc1 (centres undefined),5%,u,1%,u
Cc1ccc(Cl)cc1N1CCN(Cc2nc3c(c(=O)[nH]c(=O)n3C)n2CCc2ccccc2)CC1,3%,16µM*,-2%,u
COc1ccc2cc3c(N)nn(C(=O)Cc4c[nH]c5ccccc45)c3nc2c1,x,10µM*,-4%,4.1µM*
Cc1ccc(NC(=O)c2cccc3cccnc23)cc1,-1%,u,x,18µM*
CCOC(=O)CSC1=C(C#N)C(=O)NC(c2ccc(OC)c(OC)c2)S1 (centres undefined),7%,16µM*,-2%,12µM*
CCCCn1c(SCC(=O)Nc2cc(C(F)(F)F)cc(C(F)(F)F)c2)nnc1C(CC)N(C)C (centres undefined),5%,23µM*,-2%,21µM*
CCCC(=NCc1ccccc1)C1=C(O)C(C(=O)OC)C(C)(C)CC1=O (centres undefined),5%,u,1%,u
CCOc1ccccc1CNCc1c(C(=O)O)n(Cc2ccccc2)c2cc(OC)ccc12,5%,u,-5%,13µM*
CCOC(=O)c1c(-c2ccccc2)csc1NC(=O)c1cc2ccccc2oc1=O,2%,u,1%,16µM*
CC(=O)c1cccc(NC(=S)NC(=O)c2cncc(Br)c2)c1,x,13µM*,-4%,u
CN(CC(=O)Nc1ccc(F)cc1)C(=O)COC(=O)c1cc(Br)c(Br)s1,x,-5%,0%,u
O[C@@H]1CCN2Cc3ccccc3N=C12,7%,x,x,x
CC(C)OC(=O)CSc1nc2ccccc2s1,-2%,13%,0%,-22%
Fc1ccc(-n2cc(-c3ccccc3)[n+]3c2SCC3)cc1,8%,-30%,1%,u
COc1ccc(S(=O)(=O)NCCS(=O)(=O)N2CCN(c3ccccc3)CC2)cc1C,4%,18µM*,-2%,23µM*
Nc1cc[n+](CC(=O)c2ccccc2)cc1,x,u,0%,u
CC1CCN(CCCNC(=O)C2CC(=O)N(CCc3ccccc3)C2)CC1 (centres undefined),1%,4%,-1%,18%
SMILES,TDP1 block,DT40 TDP1 CPT,ClpP mod,DT40 TDP1 no CPT
CCc1sc(Nc2ccc(Cl)cc2)nc1-c1cc2cccc(OC)c2oc1=O,2%,u,1%,21µM*
CCOC(=O)c1c(C)[nH]c(C)c1S(=O)(=O)N1CCN(c2cc(Cl)ccc2C)CC1,8%,u,-3%,u
Cc1c(Cl)cccc1NC(=O)CSc1ccc(-c2ccccn2)nn1,0%,u,-1%,23µM*
O=C(CSCc1nc2c(nnn2Cc2ccc(F)cc2)c(=O)[nH]1)Nc1cccc(C(F)(F)F)c1,5%,-4%,1%,-15%
O=C(C[C@@H]1C/C=C\CC[C@H](Cc2ccc(F)cc2)C(=O)OC[C@@H](Cc2ccccc2)NC1=O)NCCO,3%,u,0%,u
Clc1ccc(-c2nc3ccc(Br)cn3c2Cc2cccc(Cl)c2)cc1,x,u,-9%,u
